Records with an inconclusive call do not appear. Activity calls are given as the source filed them. Calls come from the whole dose curve.
% is set by controls: 0 for no effect and ±100 for the full control effect.

This assay in a line: qHTS assay to identify small molecule agonists or antagonists of the thyroid stimulating hormone receptor (TSHR) signaling pathway - wild type cell line counter screen (AID 1259384). Particulars: HEK293 wild type, cAMP HTRF counter-screen, stronger effect = higher value; series mostly up to 92.4 µM. In short, it runs like this: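 Wild-type Hek293 cells, 800/well, 18 h at 37C, then compound with Ro20-1724 for 30 min RT. cAMP by HTRF (cAMP-d2/anti-cAMP cryptate), 1 h RT, fluorescence read. 15 concentrations, triplicates.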
For orientation: qHTS replaces the single test concentration by a dilution series.
For the compound `CCOC(=O)c1ccc(OC(=O)CCCCCN=C(N)N)cc1`, the compound was classed as inactive.

As to `C[Si](C)(C)C`, the outcome was inactive.

As to `C=Cc1ccccn1`, the outcome was inactive. Take `CCc1ccc(C=O)cc1`: the result was inactive. Turning to `C=C(C)C(=O)OCCNC(C)(C)C`, the compound was called inactive. As for `On1nnc2ccccc21`, the result was inactive. `CC(=O)c1sc(C)nc1C`: the result was inactive. Consider `Cc1ccccc1N=O`, for which the compound was called inactive. With `Brc1ccc(-c2ccccc2)cc1`, the outcome was inactive. On to `COc1ccc2nc(SCc3ncc(C)c(OC)c3C)[nH]c2c1`, for which the outcome was inactive. In the case of `CC1COc2ccccc2N1` (stereo not given), the result was inactive. On to `C[Si](C)=O`, for which the cAMP activity change was -4.18% [at 8.39 µM] (inactive).

On to `COc1ccc2c(c1)C(=O)N(CCc1ccc(S(=O)(=O)NC(=O)NC3CCCCC3)cc1)C(=O)C2(C)C`, for which the compound was classed as inactive. Take `O=C(OCC1(COC(=O)c2cccnc2)CCCC(COC(=O)c2cccnc2)(COC(=O)c2cccnc2)C1O)c1cccnc1`: the call was inactive. As for `CC(=O)Nc1cccc(C)c1`, the compound was called inactive. Take `CCCCNc1ccc(C(=O)OCCN(C)C)cc1`: the result was inactive. Take `O=C(OCC(O)CO)c1ccccc1Nc1ccnc2c(C(F)(F)F)cccc12` (stereo not given): the outcome was inactive. On to `CC(C)CC(C)CC(C)CC(C)COC(=O)c1ccccc1C(=O)OCC(C)CC(C)CC(C)CC(C)C` (stereo not given), for which the result was inactive. As for `CC(C)(C)c1cc(CCC(=O)NN)cc(C(C)(C)C)c1O`, the call was inactive. In the case of `CN=C(NC#N)Nc1ccc(C2=NNC(=O)CC2C)cc1` (stereo not given), the compound was classed as inactive.

These data come from PubChem BioAssay (Tox21).
